G9a inh = qHTS Assay for Inhibitors of Histone Lysine Methyltransferase G9a; 8.8% of 350,000 active; Histone-lysine N-methyltransferase EHMT2 (Homo sapiens), Q96KQ7; Potency, µM (titrated, usually from 102 µM), for inactives: top-dose activity, negative = inhibition, most hits filed as inhibitors; AID 504332, 2011; G9a H3K9 monomethylation, AlphaScreen, 2 h; further: on the % scale 0 is the no-effect control and ±100 the full control effect; nearly all actives have a fitted effect of over 75% in size
Target sequence (Q96KQ7 913-1193 limits assumed): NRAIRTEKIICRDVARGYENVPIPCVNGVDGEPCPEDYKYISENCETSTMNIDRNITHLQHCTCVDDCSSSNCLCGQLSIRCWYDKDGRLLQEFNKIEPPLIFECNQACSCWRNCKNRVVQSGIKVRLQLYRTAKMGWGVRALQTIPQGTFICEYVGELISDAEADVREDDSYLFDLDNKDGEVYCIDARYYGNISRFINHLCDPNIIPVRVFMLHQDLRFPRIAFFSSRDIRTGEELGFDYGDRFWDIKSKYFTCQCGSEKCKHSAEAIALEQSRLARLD
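Signal arises when biotinylated H3K9 peptide, once monomethylated, bridges streptavidin donor and antibody-captured acceptor beads. Enzyme at 20 nM was preincubated 15 min with test compounds; peptide 500 nM and SAM 20 uM then reacted for 2 h.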
HP1b chromo inh = HTS for Inhibitors of HP1-beta Chromodomain Interactions with Methylated Histone Tails | Chromobox protein homolog 1 (Homo sapiens), P83916 | AlphaScreen HP1-beta / biotin-H3K9me3 peptide binding | Potency, µM (doses to about 114 µM), without a hit: at the top dose activity change, negative = inhibition, hits mostly inhibitors | 0.56% of 390,000 active; further: nearly all actives have a fitted effect of over 70% in size
Target sequence (P83916 whole entry, looked up): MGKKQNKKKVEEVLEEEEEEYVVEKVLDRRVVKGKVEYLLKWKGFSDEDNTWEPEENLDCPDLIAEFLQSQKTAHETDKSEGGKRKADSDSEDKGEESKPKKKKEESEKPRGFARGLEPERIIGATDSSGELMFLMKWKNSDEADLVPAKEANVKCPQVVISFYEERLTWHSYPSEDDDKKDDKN
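HP1-beta protein (50 nM final) preincubated 30 min at room temperature with biotinylated H3(1-18)K9me3 peptide (50 nM) in PBS pH 7.4, 0.01% Tween-20, then compound added for 30 min. AlphaScreen streptavidin donor/nickel chelate acceptor beads (10 ug/mL final), 30 min dark, luminescence read.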
BAZ2B block = qHTS Assay for Inhibitors of BAZ2B | 4.4% of 360,000 active | AID 504333, 2011 | Bromodomain adjacent to zinc finger domain protein 2B (Homo sapiens), Q9UIF8 | AlphaScreen BAZ2B-H3K14Ac peptide displacement | Potency, µM (series often up to 114 µM), inactives show at the highest dose activity change, negative = inhibition, hits mostly inhibitors; further: on the % scale 0 is the no-effect control and ±100 the full control effect; nearly all actives have a fitted effect of over 60% in size
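In this displacement format the biotinylated H3(5-23) peptide acetylated at Lys14 serves as ligand at 50 nM, with BAZ2B at 50 nM in PBS pH 7.4 containing 0.01% Tween-20. Donor and acceptor beads are 10 ug/mL final.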
Sfp PPTase inh = qHTS Assay for Inhibitors of Bacillus subtilis Sfp phosphopantetheinyl transferase (PPTase). 4'-phosphopantetheinyl transferase ffp (Bacillus subtilis), Q9F4F7. Biochemical Sfp PPTase activity, qHTS. Potency, µM, for inactives: largest response in the series, negative = inhibition, usual class: inhibitors. 3.5% of 310,000 active;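 further: the enzyme is Sfp with the accession as filed and its product quenches rhodamine fluorescence; 0% = enzyme reaction without inhibitor and -100% = no enzyme wells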
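Reaction rates are the 30-min fluorescence difference (ex 525, em 598 nm) in wells containing 15 nM Sfp, 5 uM rhodamine-CoA and 12.5 uM BHQ-2-YbbR at pH 7.6 with 10 mM MgCl2.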
JMJD2A Tudor = qHTS Assay for Inhibitors of JMJD2A-Tudor Domain; Lysine-specific demethylase 4A (Homo sapiens), O75164; AlphaScreen JMJD2A-Tudor / H3K4me3 peptide binding; Potency, µM (titrated, usually from 114 µM), without a hit: at the highest dose activity change, negative = inhibition, most hits filed as inhibitors; 4.4% of 390,000 active; AID 504339, 2011; further: on the % scale 0 is the no-effect control and ±100 the full control effect; nearly all actives have a fitted effect of over 50% in size
L3MBTL1 inh = qHTS Assay for the Inhibitors of L3MBTL1; AlphaScreen L3MBTL1–H3K9me1 peptide binding; Potency, µM (series often up to 57.1 µM), for the others: at the top dose activity, negative = inhibition, usual class: inhibitors; 0.66% of 230,000 active; AID 485360, 2010; further: on the % scale 0 is the no-effect control and ±100 the full control effect; nearly all actives have a fitted effect of over 60% in size
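Displacement of a biotinylated histone H3(1-15) peptide monomethylated at Lys9 (75 nM) from L3MBTL1 (50 nM) was measured by AlphaScreen after a 30 min room-temperature compound incubation; cefsulodin titration served as intraplate control.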
An asterisk follows results filed as active; ! = not confirmed by another sample; [ ] = remark or other dose. Only some compounds are listed: those with a hit (about 12% of all), similar ones and a draw of the others. The call rests on the fitted dose curve; in most records, active means well fitted curve in the direction sought with a large enough effect; inconclusive means small, poorly fitted or top-dose-only effect, or another doubt; inactive means no such curve, though single readings can be large; an effect the other way counts as inactive or inconclusive. Potency means the concentration at half of the fitted maximal effect.

For O=C(CNCc1ccc(F)cc1)Nc1ccc(C(=O)N2CCCCC2)cc1 the results were G9a inh 10µM*, HP1b chromo inh inconclusive, BAZ2B block 31.6µM*, Sfp PPTase inh inconclusive and JMJD2A Tudor 1.12µM*.
`C=CCNC(=O)COC(=O)c1ccc(Cl)c(S(=O)(=O)N(Cc2ccccc2)c2ccccc2)c1` gave G9a inh 31.6µM*, HP1b chromo inh 35.1%, BAZ2B block 2.7%, Sfp PPTase inh 4.3%, JMJD2A Tudor -22.7% and L3MBTL1 inh -1.0%.
CCOc1ccc(NC(=O)C(Cc2ccccc2)N2C(=O)c3cccc4cccc(c34)C2=O)cc1 (configuration not stated) was read as G9a inh inconclusive, HP1b chromo inh 21.4%, BAZ2B block 1.2%, Sfp PPTase inh 9.8%, JMJD2A Tudor -16.8% and L3MBTL1 inh 4.5%.
For Oc1c(CN2CCCCC2)cc(Br)c2cccnc12 the results were G9a inh inconclusive, HP1b chromo inh 26.1%, BAZ2B block 28.2µM*, Sfp PPTase inh 44.7µM*, JMJD2A Tudor 22.4µM* and L3MBTL1 inh inconclusive.
Cc1ccc(/C=N/Nc2cn[nH]c(=O)n2)o1 was read as G9a inh 24.6%, HP1b chromo inh 20.9%, BAZ2B block 39.8µM*, Sfp PPTase inh 50.1µM*, JMJD2A Tudor inconclusive and L3MBTL1 inh 1.9%.
C#CCOCCOCCOCCNc1nc(N2CCN(C(=O)[C@H](CCC(=O)O)n3cc(C(N)CC(C)C)nn3)CC2)nc(N2CCN(C(=O)[C@H](Cc3ccc(O)cc3)n3cc(C(N)CC(C)C)nn3)CC2)n1 (some centres not stated) was read as G9a inh inconclusive, HP1b chromo inh 22.6%, BAZ2B block 79.4µM*, Sfp PPTase inh -13.1%, JMJD2A Tudor 79.4µM* and L3MBTL1 inh -2.0%.
CSc1ccccc1OCc1cc(C(=O)N2CCN(c3ccccc3)CC2C)no1 (configuration not stated) was read as G9a inh 14.6%, HP1b chromo inh 20.1%, BAZ2B block -20.3%, Sfp PPTase inh -0.5% and JMJD2A Tudor -16.9%.
Screening O=C1SC(c2ccccc2)=C/C1=C\N1CCCCC1 returned G9a inh 3.1%[0.0925 µM], HP1b chromo inh inconclusive, BAZ2B block 50.1µM*, Sfp PPTase inh inconclusive, JMJD2A Tudor 50.1µM* and L3MBTL1 inh -18.0%.
Screening O=C(NNc1cc(Cl)ccc1Cl)C1CCC1 returned G9a inh 50.1µM*, HP1b chromo inh -4.7%, BAZ2B block 0.1%, Sfp PPTase inh 13.9%, JMJD2A Tudor 70.8µM* and L3MBTL1 inh -0.9%.
`Cc1nc2sc(C(c3ccco3)N3CCN(c4ccc(F)cc4)CC3)c(O)n2n1` (configuration not stated) gave HP1b chromo inh 19.2%, BAZ2B block inconclusive, Sfp PPTase inh 44.7µM*, JMJD2A Tudor -21.8% and L3MBTL1 inh -0.6%.
`CNc1nnc(-c2ccc(N(C)C)cc2)s1` gave G9a inh 7.94µM*, HP1b chromo inh 21.8%, BAZ2B block 2.7%, Sfp PPTase inh -6.4%, JMJD2A Tudor -23.9% and L3MBTL1 inh -7.5%.
COc1ccc(C(=O)N=c2c(C#N)cc3c(=O)n4cccc(C)c4nc3n2Cc2ccco2)cc1 was read as G9a inh -7.1%, BAZ2B block -1.2% and Sfp PPTase inh 56.2µM*.
N#Cc1nc(-c2ccc(COc3ccc(Cl)cc3)o2)oc1N1CCCCC1 was read as G9a inh 3.16µM*, HP1b chromo inh -8.1%, BAZ2B block inconclusive and JMJD2A Tudor inconclusive.
Screening COCCn1nnnc1CN1CCN(C(=O)c2ccco2)CC1 returned G9a inh 16.9%, HP1b chromo inh 1.0%, BAZ2B block 0.9%, Sfp PPTase inh -0.1% and JMJD2A Tudor -7.0%.
Screening CCOC(=O)C1=CN(Cc2ccco2)S(=O)(=O)N(CC)C1c1ccccc1 (configuration not stated) returned HP1b chromo inh 20.9%, JMJD2A Tudor -18.5% and L3MBTL1 inh 8.8%.
For O=C(N/N=C/c1ccc([N+](=O)[O-])o1)C1CCCC1 the results were G9a inh -1.8%[0.501 µM], HP1b chromo inh 25.5%, BAZ2B block -15.2%, Sfp PPTase inh -2.6% and JMJD2A Tudor -15.2%.
For Cc1cccc(CS(=O)(=O)CC2Nc3ccc(C(=O)NCc4ccccc4)cc3NC2=O)c1 (configuration not stated) the results were G9a inh inconclusive, HP1b chromo inh -12.7%, BAZ2B block 3.3%[57.1 µM] and JMJD2A Tudor -10.4%.
CNC(=O)CN(C1CCCCC1)S(=O)(=O)c1ccc(OC)c(Cl)c1 was read as G9a inh 50.1µM*, HP1b chromo inh 8.5%, BAZ2B block 4.3%, Sfp PPTase inh 5.1%, JMJD2A Tudor -6.2% and L3MBTL1 inh -13.9%.
Screening Cc1noc(C)c1-c1ccc2ncnc(NC3CCCc4ccccc43)c2c1 (configuration not stated) returned Sfp PPTase inh -13.5% and JMJD2A Tudor -33.8%.
`CC(=O)Oc1ccc(N(C(C)=O)S(=O)(=O)c2cccs2)cc1` gave G9a inh inconclusive, HP1b chromo inh 26.6%, BAZ2B block 33.5%, Sfp PPTase inh -7.1%, JMJD2A Tudor -1.3% and L3MBTL1 inh 2.8%.
Screening N#C/C(=N\Nc1ccc(F)cc1)C(=N)N1CCCCC1 returned G9a inh inconclusive, HP1b chromo inh 23.8%, BAZ2B block inconclusive, Sfp PPTase inh 10.0% and JMJD2A Tudor -30.2%.
For COc1ccc(N2C(=O)C(Cl)=C(NCc3ccccc3)C2=O)cc1 the results were G9a inh 44.7µM*, HP1b chromo inh 21.2%, BAZ2B block -34.8%, Sfp PPTase inh -3.5% and JMJD2A Tudor -24.0%[11.4 µM].
Screening COc1ccccc1-c1cc(-c2ccccc2)nc(SC(C(N)=O)c2ccccc2)c1C#N (configuration not stated) returned G9a inh -28.8%[59 µM], HP1b chromo inh 37.7%, BAZ2B block 79.4µM*, Sfp PPTase inh -16.1%, JMJD2A Tudor -12.9% and L3MBTL1 inh 2.1%.
`Cc1cc(C(=O)CSc2ncccn2)c(C)n1-c1cccc(F)c1` gave G9a inh inconclusive, HP1b chromo inh -5.1%, BAZ2B block -39.0%, Sfp PPTase inh -25.8%, JMJD2A Tudor -28.8% and L3MBTL1 inh -2.1%.
Cc1ccc(NC(=O)c2cc(N3C(=O)C=CC3=O)ccc2Cl)cc1C was read as G9a inh 1.58µM*, HP1b chromo inh inconclusive, BAZ2B block inconclusive, Sfp PPTase inh 14.1µM*, JMJD2A Tudor 10µM* and L3MBTL1 inh inconclusive.

Source: PubChem
